# Data taken from paper PMC7819943, “Rice protein-binding microarrays: a tool to detect cis-acting elements near promoter regions in rice”.
# Whole data set: some 68,000 sequences, median “fluorescence intensity (a.u.)” near 9,100, cut for the highest 2% near 16,000. The entries come from a sample that favours the highest values as a whole.
# Target: OsWRKY34 (Oryza sativa, UniProt Q0JBA9 1-250)
# Experiment: protein-binding microarray (RPBM); PBS, 2% BSA, 51.3 ng/ul salmon testes DNA, 50 uM zinc acetate, 200 nM TF, 25 C, 1 h; high values mean tight binding
# Details: protein: recombinant; tags: N-terminal polyhistidine and DsRed monomer fusion (pET32a); label: CyDye5-dUTP incorporated in the synthesized complementary strand; 3' TTTTT single-stranded linker to array surface; dsDNA, one strand shown
# In short: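 Binding signal here means per-feature fluorescence intensity in arbitrary units. The values were read on an Axon 4000B scanner after a custom Agilent array, double-stranded by primer extension with Cy5-dUTP, was incubated with 200 nM protein at 25 °C for 1 h in PBS with 2% BSA, salmon testes DNA and 50 µM zinc acetate, then washed. The proteins were transcription factors with an N-terminal polyhistidine tag and DsRed, expressed in E. coli BL21-CodonPlus and purified on Ni–NTA.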
# OsWRKY34, sequence (Q0JBA9 entry or part of it): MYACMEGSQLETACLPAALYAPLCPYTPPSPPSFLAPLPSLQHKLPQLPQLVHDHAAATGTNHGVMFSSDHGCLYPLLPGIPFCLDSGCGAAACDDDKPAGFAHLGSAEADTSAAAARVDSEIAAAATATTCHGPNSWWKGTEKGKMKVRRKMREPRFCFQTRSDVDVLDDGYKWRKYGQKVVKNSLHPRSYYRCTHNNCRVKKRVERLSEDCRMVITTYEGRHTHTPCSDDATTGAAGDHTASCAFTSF
row,Sequence,binding signal
1,AACTTGCGAAAATTTGACTATCAATTAGCTGGGCGATTGACGGAGTCACCTAGTGCAG,32700 fluorescence intensity (a.u.)
2,ACCTAGTACGTATACACCTCAATCCATTATAAATAGCAACCGGAGTCACCTAGTGCAG,8280 fluorescence intensity (a.u.)
3,TTGCATTTTTGACTGTTTGCGTTGACTCCCTCACTTCTTCCGGAGTCACCTAGTGCAG,16400 fluorescence intensity (a.u.)
4,TACTATACCACTTACTACTAAGTATTCTGCGCACAAACAGCGGAGTCACCTAGTGCAG,10800 fluorescence intensity (a.u.)
5,GCCATGTGACTAGACCGAGCTAGCTCGCTCGATCGATCTCCGGAGTCACCTAGTGCAG,8510 fluorescence intensity (a.u.)
6,GAACCTAGAAATATTGTCTGTTTTCCTGCCGAACTGAACTCGGAGTCACCTAGTGCAG,9900 fluorescence intensity (a.u.)
7,CTACTGCTTTCTTTCTTTCTCTATTGCAGTCTACCTCCTACGGAGTCACCTAGTGCAG,11400 fluorescence intensity (a.u.)
8,ATCCACTTATATATACACACATTTGTAATTTGTATCTATACGGAGTCACCTAGTGCAG,8270 fluorescence intensity (a.u.)
9,GCATTAGAACGAGCGCACCCACTTTCAGTTCTCAAATTATCGGAGTCACCTAGTGCAG,8670 fluorescence intensity (a.u.)
10,GGTTTTAAAGGGGTTCCATACACGTATGATAATAAGAGACCGGAGTCACCTAGTGCAG,8180 fluorescence intensity (a.u.)
11,TTTTTGTTTTTTAATTGTGGAGTTTGGGAGGAGGAGGGGACGGAGTCACCTAGTGCAG,9870 fluorescence intensity (a.u.)
12,GGTTAGGTGGCATTTGAATTTAAAACGTATATGTGGACTCCGGAGTCACCTAGTGCAG,13900 fluorescence intensity (a.u.)
13,GCGGCGCGGCGGGGAGGAGGGAGGGGTGGCGTTGAGGTGGCGGAGTCACCTAGTGCAG,19300 fluorescence intensity (a.u.)
14,AGGTCATCGCAGGGCTCCTCTCCATCGCAGCCGCTCCAGCCGGAGTCACCTAGTGCAG,8910 fluorescence intensity (a.u.)
15,GGCGGCGGCGGCAGGGGCGGCGGAGGGTTGGCGGCGGCGGCGGAGTCACCTAGTGCAG,11000 fluorescence intensity (a.u.)
16,CTGAAGATTGGATCTAAACTTTGTATCTAAACACAGCCATCGGAGTCACCTAGTGCAG,64300 fluorescence intensity (a.u.)
17,ACCATCCAGCGCGTAACCGATTCCCTGTACATTCGGCCGCCGGAGTCACCTAGTGCAG,9080 fluorescence intensity (a.u.)
18,TTTTTTTTTTTTGTTGGGCTTGTGACTTGTGGGGTGTGCACGGAGTCACCTAGTGCAG,11600 fluorescence intensity (a.u.)
19,AGTTGTGGACTGGAAGAGAGGGGAGGCATGGGGACAAAGACGGAGTCACCTAGTGCAG,9320 fluorescence intensity (a.u.)
20,CTCGCTCACTCGGTCAGCTGCACACACACTGCACTTCGGCCGGAGTCACCTAGTGCAG,9820 fluorescence intensity (a.u.)
21,CTAGTTTTGGTCTTGTGATAGGTTATTTGCTTACGATTATCGGAGTCACCTAGTGCAG,9430 fluorescence intensity (a.u.)

row,Sequence,binding signal
1,GCGCTGTGGTCCCGGCGCCGGCAGTGGTTGCTTCTGCGCGCGGAGTCACCTAGTGCAG,8560 fluorescence intensity (a.u.)
2,TCTTGTGCAGGGGTTGATTTTTCAGTGTATAGGGGTATGACGGAGTCACCTAGTGCAG,16800 fluorescence intensity (a.u.)
3,GACGTGTTTGGTCTTCGGTTCGGTGGGTCTCAAGTTCTGACGGAGTCACCTAGTGCAG,19400 fluorescence intensity (a.u.)
4,GCAATTATTAATGTACCGCTCCGTTTTCATTTTTGGGTTGCGGAGTCACCTAGTGCAG,8630 fluorescence intensity (a.u.)
5,ACCACCCTACCTAGCTTAGAATATTTACCATGCATTCTCTCGGAGTCACCTAGTGCAG,11100 fluorescence intensity (a.u.)
6,CTACGATCAGAAACAGCGGGGCGGGTTGGGAGGGAGTCCACGGAGTCACCTAGTGCAG,15800 fluorescence intensity (a.u.)
7,AACTCATCTGACAGTGATCCATCGTCCTTTTTCTTTGACTCGGAGTCACCTAGTGCAG,10100 fluorescence intensity (a.u.)
8,AAGAGGGCGCGGGTGGCGGGGATGGGCGAGGGGAAGGCGGCGGAGTCACCTAGTGCAG,17700 fluorescence intensity (a.u.)
9,TTTTTTTGTGTTTTGCAATTTTATGTTTTGCACTTATTTTCGGAGTCACCTAGTGCAG,8070 fluorescence intensity (a.u.)
10,CTGTATTATGGTGCTTTCACATTTTTTTTCTAGTCTGCCACGGAGTCACCTAGTGCAG,8370 fluorescence intensity (a.u.)
11,TCCGTTTTGCCGTTGGGCTAGCTTAGCTTGTTTTTTTTTTCGGAGTCACCTAGTGCAG,12000 fluorescence intensity (a.u.)
12,TTCTCCGTGTTAATATCACTTACGTCAAGGACCTATTTGTCGGAGTCACCTAGTGCAG,8750 fluorescence intensity (a.u.)
13,ATTTCTTGAACAGTTAAATACTTATAAATCCTTCACTTTTCGGAGTCACCTAGTGCAG,8050 fluorescence intensity (a.u.)
14,CGATCCCACCGACTCCCGGCCACCTCTGCTTCCCCGGCGACGGAGTCACCTAGTGCAG,9140 fluorescence intensity (a.u.)
15,TTCTTATTCTGTCGGTTGTGTGGTGGCAGGGCAGTTAATTCGGAGTCACCTAGTGCAG,8630 fluorescence intensity (a.u.)
16,ACTATTACTACCTCAGTTTTGAAATGTATGACGTTGACTTCGGAGTCACCTAGTGCAG,11000 fluorescence intensity (a.u.)
17,GACCTCGCCGTCGCCGTCGCCGCCGCCGCCGCCGCCATGGCGGAGTCACCTAGTGCAG,9900 fluorescence intensity (a.u.)
18,TTTCTGGGATATTCCATCTCATTACAGCACTCATTCTTTACGGAGTCACCTAGTGCAG,9350 fluorescence intensity (a.u.)
19,ATTTTTGTCTTGAGTTAACACCGTCACGTTGCCTTCACGGCGGAGTCACCTAGTGCAG,9960 fluorescence intensity (a.u.)
20,TATATATATATATATATATGTGTGTGTGTGTGTGTATGGTCGGAGTCACCTAGTGCAG,9770 fluorescence intensity (a.u.)
21,TGTAGTTGTGAGTGTATTCGTTTGTACTGTTTTTTTTATACGGAGTCACCTAGTGCAG,11900 fluorescence intensity (a.u.)
